We go through 18 compounds from PubChem BioAssay (EPA / NIEHS).

Records with an inconclusive call do not appear. Calls of active or inactive are those of the source. Rule for the calls, unless noted: active = hit-call score of the fitted dose curve at least 0.9, where 1 is the maximum; inactive = score below 0.9.

Read-out in assay [1]: Monokine induced gamma interferon (MIG), CXCL9 (gene 4283)
In words: BSK_3C_MIG: BioMAP Diversity Plus: 3C Assay for Monokine induced gamma interferon (MIG) Biomarker Activity (AID 2283021).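 For AC50: MIG protein level measured by immunoassay in the treated endothelial cultures.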 Conditions: primary human endothelial cells (HUVEC); actives raise or lower the signal. In a few lines:
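ELISA-measured MIG in dosed HUVEC 3C cultures at 24 h, analysed by bidirectional fitting with DMSO defining baseline activity.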

Assay [2] deals with human Vitamin D Receptor (VDR), VDR (gene 7421) (UniProt P11473). In words: ATG_VDR_TRANS: Attagene TRANS-FACTORIAL HepG2 Assay for human Vitamin D Receptor (VDR) (AID 2283022; active = hit-call score of the fitted dose curve at least 0.9, where 1 is the maximum). A digest of the protocol:
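Multiplexed TRANS reporter in HepG2; 24 h treatment; reporter mRNA by RT-PCR plus capillary electrophoresis; upregulation scored relative to DMSO.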

A short description of assay [3]: BSK_3C_SRB: Viability Assessment in the BioMAP Diversity Plus: 3C Assay (AID 2283023).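 Note: fitted both ways against DMSO so a hit may be signal rise or drop.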 Particulars: primary human endothelial cells (HUVEC). A digest of the protocol:
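Overt cytotoxicity is gauged in parallel confluent HUVEC cultures by SRB total-protein staining at the time of biomarker measurement, 24 h after dosing. Gain or loss of signal is fitted versus DMSO.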

Read-out in assay [4]: Matrix Metallopeptidase 1 (MMP1), MMP1 (gene 4312)
In words: BSK_BE3C_MMP1: BioMAP Diversity Plus: BE3C Assay for Matrix Metallopeptidase 1 (MMP1) Biomarker Activity (AID 2283024). Conditions: primary human bronchial epithelial cells; actives raise or lower the signal. A digest of the protocol:
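In this multiplexed primary-cell system, human bronchial epithelium received chemicals for 24 h before an ELISA for MMP1. Values reflect bidirectional fits normalised to the DMSO baseline.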

Assay [5] in a line: BSK_3C_Vis: BioMAP Diversity Plus: 3C Assay for Morphology Visualization (AID 2283025).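 For AC50: light microscopy image of cell morphology used as background control; cells imaged 24 h after dosing.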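 Note: fitted both ways so gain or loss versus DMSO counts.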 Conditions: primary human endothelial cells (HUVEC). In a few lines: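 Light-microscopy morphology readout, 24 h exposure, human primary umbilical vein endothelium; analysed relative to DMSO with bidirectional fitting.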
Read-out in assay [6]: Pselectin, SELP (gene 6403)
In words: BSK_4H_Pselectin: BioMAP Diversity Plus: 4H Assay for Pselectin Biomarker Activity (AID 2283026). Conditions: primary human endothelial cells (HUVEC); actives raise or lower the signal. A digest of the protocol: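 Bidirectional fits against DMSO gave the endpoint. Cells: primary human umbilical vein endothelium, chemical-treated for 24 h before ELISA detection of P-selectin.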

Assay [7] is described as follows: BSK_4H_SRB: Viability Assessment in the BioMAP Diversity Plus: 4H Assay (AID 2283027).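 For AC50: curves fitted both ways versus DMSO so AC50 may be loss or gain.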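 Note: cells exposed to compound for 24 h before staining.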 Particulars: primary human endothelial cells (HUVEC). A digest of the protocol: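 Cytotoxicity read-out in primary human endothelial cells: after 24 h compound exposure, cells were TCA-fixed (10%), stained with 0.1% SRB and absorbance taken at 560 nm. Values fitted in both directions relative to DMSO.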

A short description of assay [8]: BSK_BE3C_SRB: Viability Assessment in the BioMAP Diversity Plus: BE3C Assay (AID 2283028).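 For AC50: fitted both ways so AC50 may mark signal gain or loss versus DMSO.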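 Note: measured 24 h after chemical dosing.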 Particulars: primary human bronchial epithelial cells. In a few lines: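 SRB total-protein staining (0.1%, after TCA fixation) of chemically dosed human bronchial epithelial primary cells at 24 h; DMSO serves as the negative control for bidirectional curve fitting.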
Read-out in assay [9]: Thrombomodulin, THBD (gene 7056)
In words: BSK_3C_Thrombomodulin: BioMAP Diversity Plus: 3C Assay for Thrombomodulin Biomarker Activity (AID 2283029). Conditions: primary human endothelial cells (HUVEC); actives raise or lower the signal. A digest of the protocol:
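In a multiplexed primary-cell system, human umbilical vein endothelium received chemical and was assayed 24 h later for thrombomodulin by ELISA. Parallel cultures were SRB-stained (0.1% SRB after 10% TCA fixation, read at 560 nm) to flag cytotoxicity.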

Read-out in assay [10]: Urokinase-type plasminogen activator receptor (uPAR), PLAUR (gene 5329)
In words: BSK_4H_uPAR: BioMAP Diversity Plus: 4H Assay for Urokinase-type plasminogen activator receptor (uPAR) Biomarker Activity (AID 2283030). Conditions: primary human endothelial cells (HUVEC); actives raise or lower the signal. In a few lines: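 Endpoint derived via bidirectional curve fitting against DMSO baseline; readout was ELISA detection of uPAR on umbilical vein endothelial cells at 24 h post-treatment, with SRB-stained parallel cultures assessing cytotoxicity.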

human Vitamin D Receptor (VDR), VDR (gene 7421), sequence (P11473 whole entry, looked up): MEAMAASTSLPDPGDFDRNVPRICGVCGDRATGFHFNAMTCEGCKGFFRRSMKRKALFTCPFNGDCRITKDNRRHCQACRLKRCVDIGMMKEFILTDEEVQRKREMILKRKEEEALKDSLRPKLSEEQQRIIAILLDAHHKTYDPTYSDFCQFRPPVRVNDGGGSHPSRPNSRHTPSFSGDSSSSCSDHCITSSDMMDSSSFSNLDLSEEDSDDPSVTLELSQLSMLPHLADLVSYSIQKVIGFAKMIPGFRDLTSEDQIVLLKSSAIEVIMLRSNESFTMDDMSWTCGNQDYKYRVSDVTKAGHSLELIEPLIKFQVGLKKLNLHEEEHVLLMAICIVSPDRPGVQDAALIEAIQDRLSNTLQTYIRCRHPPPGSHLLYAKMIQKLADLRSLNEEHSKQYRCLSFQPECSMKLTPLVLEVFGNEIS

In the case of `CCOP(=S)(Oc1cnc(C(C)(C)C)nc1)OC(C)C` (stereo not drawn), the AC50 was 34.2 µM (active) in assay [1]; 35.5 µM (active) in assay [3]; 39.8 µM (active) in assay [5]; 32 µM (active) in assay [6]; 34.1 µM (active) in assay [7]. The outcome in assay [2], in assay [4], in assay [8], in assay [9] and in assay [10] was inactive.
`CON=C(C(=O)OC)c1ccccc1CON=C(C)c1cccc(C(F)(F)F)c1`: the outcome in [1], in assay [4], in assay [5], in assay [6], in assay [8] and in assay [10] was inactive. Besides, the AC50 was 10.4 µM (active) in assay [3], 5.67 µM (active) in [7] and 3.92 µM (active) in [9].
Take `CCOP(=S)(OCC)Oc1ccc([N+](=O)[O-])cc1`: the result in assay [1], in assay [3], in [4], in [6], in assay [7] and in [9] was inactive. The result in assay [10] was inactive. For the same compound, the figures for the AC50 in assay [5] and in assay [8] were 39 µM (active) and 21.5 µM (active), respectively.
Consider `CCOP(=O)(NC(C)C)Oc1ccc(SC)c(C)c1` (stereo not drawn), for which the outcome in assay [1], in [3], in [4], in assay [5], in assay [6] and in [7] was inactive. Besides, the outcome in assay [8], in assay [9] and in [10] was inactive.
In the case of `CCOP(=O)(OCC)Oc1cc(C)nc(C(C)C)n1`, the outcome in assay [1], in assay [3], in [4], in [6], in assay [7] and in assay [8] was inactive. Besides, the result in [9] and in [10] was inactive. The AC50 in assay [5] was 39 µM (active).
For the compound `CCCOc1nn(C(=O)NS(=O)(=O)c2ccccc2C(=O)OC)c(=O)n1C`, the outcome in assay [1], in assay [3], in assay [4], in assay [5], in assay [6] and in assay [7] was inactive. Also, the outcome in assay [8], in assay [9] and in assay [10] was inactive.
Consider `C#CC(C)(C)NC(=O)c1cc(Cl)cc(Cl)c1`, for which the result in [1], in [3], in assay [4], in assay [6], in assay [7] and in assay [8] was inactive. The result in assay [9] and in [10] was inactive. The AC50 in assay [5] is 3.25 µM (active).
For `O=C(O)c1cc(Oc2ccc(C(F)(F)F)cc2Cl)ccc1[N+](=O)[O-]`, the outcome in [1], in assay [3], in [4], in [6], in [7] and in assay [8] was inactive. In addition, the outcome in [9] and in assay [10] was inactive. The AC50 in [5] was 9.8 µM (active).
`CN(C)C(=O)Nc1cccc(C(F)(F)F)c1`: the outcome in assay [1], in [3], in assay [4], in [6], in assay [7] and in [8] was inactive. Besides, the result in assay [9] and in assay [10] was inactive. The AC50 in assay [5] is 39 µM (active).
In the case of `CCOP(=S)(OCC)Oc1ccc2c(C)c(Cl)c(=O)oc2c1`, the outcome in [1], in [3], in assay [4], in assay [5], in [6] and in [7] was inactive. Also, the outcome in assay [10] was inactive. Besides, the values for the AC50 in [8] and in assay [9] were 20 µM (active) and 6.69 µM (active), respectively.
As for `COc1cccc(C(=O)NN(C(=O)c2cc(C)cc(C)c2)C(C)(C)C)c1C`, the result in assay [1], in assay [3], in [4], in assay [6], in assay [7] and in assay [8] was inactive. For the same compound, the result in [9] and in assay [10] was inactive. In assay [5], the AC50 was 39 µM (active).
As for `CCC(=NOC/C=C/Cl)C1=C(O)CC(C2CCOCC2)CC1=O` (stereo not drawn), the outcome in assay [1], in [3], in assay [4], in assay [5], in assay [6] and in assay [7] was inactive. For the same compound, the result in assay [8], in assay [9] and in [10] was inactive.
Take `Nc1nc(N)nc(NC2CC2)n1`: the outcome in assay [1], in assay [3], in [4], in [5], in assay [6] and in [7] was inactive. For the same compound, the outcome in assay [8], in assay [9] and in assay [10] was inactive.
With `C=C(C)[C@H]1Cc2c(ccc3c2O[C@@H]2COc4cc(OC)c(OC)cc4[C@@H]2C3=O)O1`, the result in [1], in assay [4], in assay [8] and in [9] was inactive. Also, the AC50 in assay [3] is 12.9 µM (active); in assay [5], 0.468 µM (active); in assay [6], 10.3 µM (active); in assay [7], 3.9 µM (active); in [10] it was 4.41 µM (active).
As to `CC(Oc1cccc(Cl)c1)C(=O)O` (stereo not drawn), the result in [1], in [3], in [4], in assay [5], in [6] and in [7] was inactive. In addition, the outcome in [8], in assay [9] and in assay [10] was inactive.
As for `CNC(=O)ON=C(C)SC`, the result in assay [1], in assay [3], in assay [4], in [5], in [6] and in assay [7] was inactive. Moreover, the result in assay [8], in assay [9] and in assay [10] was inactive.
As for `COP(=O)(OC)OC(Br)C(Cl)(Cl)Br` (stereo not drawn), the AC50 is 35.2 µM (active) in [1]; 28.8 µM (active) in [3]; 16.3 µM (active) in assay [5]; 13.2 µM (active) in assay [6]; 29 µM (active) in assay [7]; 25 µM (active) in [8]. The AC50 in assay [10] is 27.9 µM (active). The result in [4] and in [9] was inactive.
As to `CCCCOC(=O)c1ccccc1C(=O)O`, the outcome in [1], in [3], in assay [4], in assay [6], in [7] and in assay [8] was inactive. In addition, the result in assay [9] and in assay [10] was inactive. Moreover, the AC50 in assay [5] was 0.28 µM (active).
